Here are results for four compounds from PubChem BioAssay.

Inconclusive results are not listed. Activity calls are given as the source filed them. Cut-off read from the data, not from the text of the source, unless noted: active = response above about 15%; inactive = the rest.

Assay [1] is described as follows: rapamycin-like changes in RPL19A-GFP expression – cell-based, S. cerevisiae, multiplex flow cytometry, primary screen (AID 1862; in the data active = percent of DMSO control GFP below about 86%;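 note: lower values mimic rapamycin by blocking the RPL19A rise seen in DMSO cells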). Conditions: S. cerevisiae RPL19A-GFP strain, flow cytometry fluorescence, 3 h; at 10 µM; stronger effect = lower value. A general note: A flow cytometer gives signals particle by particle.
Assay [2] in a line: TOR pathway GLN3 branch reporter MEP2-GFP changes – S. cerevisiae, multiplex flow cytometry, primary screen (AID 1867;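 active = GFP response, as percent of the DMSO control, above the screen-wide mean plus 3 SD, about 139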;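 note: median GFP channel fluorescence of barcode-gated MEP2-GFP cells measured by flow cytometry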). The settings on record: S. cerevisiae MEP2-GFP strain, 3 h, at 10 µM, stronger effect = higher value, 100% means same as DMSO wells.
Assay [3] can be described thus: TOR pathway RTG branch CIT2 reporter changes – S. cerevisiae, GFP fusion, multiplex flow cytometry, primary screen (AID 1870;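 active = percent response above a set limit, the screen-wide mean plus 3 SD, cut at about 130% in these data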;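 note: barcoded CIT2-GFP strain pooled with four other GFP strains with rapamycin as positive control; median GFP fluorescence per well over plate mean of DMSO wells so 100% = DMSO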). The settings on record: S. cerevisiae CIT2-GFP expression, 3 h, at 10 µM, stronger effect = higher value.
Assay [4] in a line: TOR pathway LAP4-GFP level changes – S. cerevisiae, multiplex flow cytometry, primary screen (AID 1873;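 active = GFP signal, as percent of the solvent control, above the screen mean plus 3 SD, about 149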). The settings on record: S. cerevisiae LAP4-GFP expression, 3 h, at 10 µM, stronger effect = higher value.
Assay [5] is described as follows: yeast AGP1-GFP level changes, GLN3 branch – cell-based, multiplex flow cytometry, S. cerevisiae, primary screen (AID 1887;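 active = GFP signal above the screen-wide mean plus 3 SD, that is over about 124.5% of the solvent control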;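 note: AGP1-GFP fusion strain of S. cerevisiae within a five-strain barcoded multiplex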). Conditions: 3 h, at 10 µM, stronger effect = higher value.
Assay [6] is described as follows: reduced mouse 2C T cell binding to pMHC/ICAM-1 vesicles – MLPCN validation set, flow cytometry, LFA-1/ICAM-1 modulator project, pilot screen (AID 2523;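 active = response below a set limit, under 55% cells CD8-positive and vesicle-bound, and CD8 cells' 90th-percentile brightness under 279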;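 for vesicle binding response: mean PE anti-B7-1 fluorescence of CD8+ cells relative to row control; 100% = QL9-loaded vesicles with DMSO vehicle in the same plate row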). Conditions: 2C mouse CD8+ T cells, at 7 µM, stronger effect = lower value; double positive events: measured here: CD8+/vesicle+ event percentage.
In assay [7] the target is Integrin beta-1 (Homo sapiens) + Integrin alpha-4 (Homo sapiens) (UniProt P13612+P05556). Nature of the assay: alpha4beta1 integrin LIBS antibody binding reduction – U937 cells, HUTS-21 mAb, flow cytometry, validation set, VLA-4 allosteric modulator project, pilot screen (AID 2674;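 active = inhibition above 50%, about 3 SD of the validation set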;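 note: antibody binding induced by the VLA-4 ligand LDV present at three times its Kd; 0% = LDV ligand with antibody and no compound and 100% = antibody without LDV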). The settings on record: HUTS-21 LIBS mAb binding, at 6.7 µM, stronger effect = higher value, binding induced by LDV ligand.
Chain of Integrin beta-1 (Homo sapiens) + Integrin alpha-4 (Homo sapiens) (P05556 whole entry, looked up): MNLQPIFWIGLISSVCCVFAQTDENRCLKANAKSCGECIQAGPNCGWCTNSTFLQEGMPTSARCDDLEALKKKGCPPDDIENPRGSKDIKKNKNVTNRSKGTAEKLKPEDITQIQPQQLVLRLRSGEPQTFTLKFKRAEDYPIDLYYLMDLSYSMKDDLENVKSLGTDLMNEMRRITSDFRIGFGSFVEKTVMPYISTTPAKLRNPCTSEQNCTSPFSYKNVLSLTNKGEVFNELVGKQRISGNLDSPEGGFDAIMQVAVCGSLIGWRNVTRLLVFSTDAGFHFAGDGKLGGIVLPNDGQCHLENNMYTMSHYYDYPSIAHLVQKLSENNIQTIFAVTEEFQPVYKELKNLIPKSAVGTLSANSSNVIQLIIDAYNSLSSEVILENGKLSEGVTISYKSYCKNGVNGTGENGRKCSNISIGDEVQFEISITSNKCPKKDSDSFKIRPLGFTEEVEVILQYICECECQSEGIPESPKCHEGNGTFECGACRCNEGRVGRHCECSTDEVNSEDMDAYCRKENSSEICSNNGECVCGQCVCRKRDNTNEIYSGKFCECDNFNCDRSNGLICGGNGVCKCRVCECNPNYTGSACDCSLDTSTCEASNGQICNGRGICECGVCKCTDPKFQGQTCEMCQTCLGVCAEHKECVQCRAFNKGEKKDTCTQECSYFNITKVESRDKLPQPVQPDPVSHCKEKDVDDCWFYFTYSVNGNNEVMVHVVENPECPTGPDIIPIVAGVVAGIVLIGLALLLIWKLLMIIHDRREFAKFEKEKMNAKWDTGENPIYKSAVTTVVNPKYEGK
Chain of Integrin beta-1 (Homo sapiens) + Integrin alpha-4 (Homo sapiens) (P13612 whole entry, looked up): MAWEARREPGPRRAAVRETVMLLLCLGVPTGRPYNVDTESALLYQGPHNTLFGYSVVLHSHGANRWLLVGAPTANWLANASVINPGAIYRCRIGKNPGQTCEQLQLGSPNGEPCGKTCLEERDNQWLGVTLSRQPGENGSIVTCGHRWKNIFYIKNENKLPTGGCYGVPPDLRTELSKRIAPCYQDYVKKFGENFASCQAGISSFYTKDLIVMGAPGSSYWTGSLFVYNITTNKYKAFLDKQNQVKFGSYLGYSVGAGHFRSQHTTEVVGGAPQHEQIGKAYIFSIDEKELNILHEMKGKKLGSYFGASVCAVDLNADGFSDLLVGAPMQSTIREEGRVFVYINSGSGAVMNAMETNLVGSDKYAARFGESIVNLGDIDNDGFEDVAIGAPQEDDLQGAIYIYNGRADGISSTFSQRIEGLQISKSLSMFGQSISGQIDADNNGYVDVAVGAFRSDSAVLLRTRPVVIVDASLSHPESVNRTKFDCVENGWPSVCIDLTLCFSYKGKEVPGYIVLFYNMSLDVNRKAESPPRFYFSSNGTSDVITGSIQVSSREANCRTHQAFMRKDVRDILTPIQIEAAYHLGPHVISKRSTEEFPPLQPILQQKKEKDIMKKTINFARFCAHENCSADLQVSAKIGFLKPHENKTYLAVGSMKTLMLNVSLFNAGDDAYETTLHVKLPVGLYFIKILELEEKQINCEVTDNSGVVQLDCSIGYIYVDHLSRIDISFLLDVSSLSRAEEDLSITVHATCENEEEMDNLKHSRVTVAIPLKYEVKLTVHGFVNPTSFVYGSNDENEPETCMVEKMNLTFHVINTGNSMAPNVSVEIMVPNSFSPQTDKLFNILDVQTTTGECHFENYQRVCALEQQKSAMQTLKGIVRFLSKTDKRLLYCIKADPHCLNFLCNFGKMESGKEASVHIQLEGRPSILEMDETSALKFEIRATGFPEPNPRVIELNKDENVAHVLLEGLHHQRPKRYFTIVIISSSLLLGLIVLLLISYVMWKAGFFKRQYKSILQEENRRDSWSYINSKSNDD

The nature of assay [8]: calorie-restriction mimetic ROS inhibitors, yeast – validation compound set, pilot screen (AID 2706;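 active = superoxide response below 65% of plate, a cut near 3 SD across the whole screen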;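 note: yeast exposed to compound for one week at 30 degrees C before staining; 100% = mean of all compound wells on the same plate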). Conditions: S. cerevisiae aging, superoxide DHE fluorescence; at 10 µM; stronger effect = lower value.
Assay [9] has as its target Beta-adrenergic receptor kinase 1 (Homo sapiens) (UniProt P25098). The assay is described as follows: GRK2 binders displacing RNA aptamer, biochemical, validation, human GRK2, bead flow cytometry (AID 488806;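 active = aptamer binding inhibition above 30%, about 3 SD of noise from non-fluorescent compounds; inactive = inhibition at or below 30%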). The settings on record: bead-bound GRK2, FAM-aptamer displacement, at 10 µM, stronger effect = higher value.
The target of assay [10] is Beta-2 adrenergic receptor (Homo sapiens) (UniProt P07550). Nature of the assay: agonist-induced loss of surface beta2AR – cell-based, FAP fluorogen, flow cytometry, validation set, pilot screen (AID 504459;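 active = percent response above 42, roughly 3 SD of non-fluorescent test compounds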;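 note: agonist-driven loss of surface beta2AR via internalization measured by FAP dye flow cytometry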). The settings on record: Am2.2-beta2AR cells, at 10 µM, stronger effect = higher value.
Chain of Beta-2 adrenergic receptor (Homo sapiens) (P07550 whole entry, looked up): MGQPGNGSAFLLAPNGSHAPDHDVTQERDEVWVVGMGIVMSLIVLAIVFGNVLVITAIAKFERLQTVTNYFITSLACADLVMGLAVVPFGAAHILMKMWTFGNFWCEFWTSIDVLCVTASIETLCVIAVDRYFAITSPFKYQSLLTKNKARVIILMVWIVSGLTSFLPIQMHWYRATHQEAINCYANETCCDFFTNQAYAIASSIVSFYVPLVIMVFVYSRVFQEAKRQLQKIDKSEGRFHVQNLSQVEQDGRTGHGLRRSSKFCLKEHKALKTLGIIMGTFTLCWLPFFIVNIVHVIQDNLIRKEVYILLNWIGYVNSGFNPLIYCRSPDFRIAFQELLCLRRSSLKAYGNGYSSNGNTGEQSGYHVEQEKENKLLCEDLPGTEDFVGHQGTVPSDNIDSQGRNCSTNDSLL
Assay [11] addresses AP-2 complex subunit beta (Homo sapiens) (UniProt P63010). The assay is described as follows: beta-arrestin/AP2 interaction blockers – biochemical, validation set, GST-AP2 beads, flow cytometry, pilot screen (AID 504541;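 active = inhibition above 54%, about 3 SD of non-fluorescent compounds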;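 note: AP2 carries R879A mutation and is captured from E. coli lysate; bead-bound FITC arrestin peptide fluorescence measuring arrestin peptide binding to AP2; 0% = DMSO wells and 100% = excess unlabeled arrestin peptide control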). Conditions: FITC arrestin peptide, at 10 µM, stronger effect = higher value, AP2 beta2 appendage fragment, R879A mutant.
Assay [12] in a line: cytosolic pH regulators acting via V-ATPase – S. cerevisiae, pHLuorin, HTS validation (AID 504600).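 Note: plate controls were DMSO for no effect and reference compound for full effect.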 The settings on record: V-ATPase proton transport, at 10 µM, stronger effect = higher value.
The subject of assay [13] is anti-desmoglein-3 scFv antibody binding to human DSG3. The assay is described as follows: blockers of pathogenic pemphigus antibody–desmoglein-3 binding – biochemical, validation compound set, bead-based, flow cytometry, pilot screen (AID 588368;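 active = binding below the plate cutoff, the plate median minus 3 SD, with a reading above zero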;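 note: signal is the median channel fluorescence of bead-bound GFP antibody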). The settings on record: Protein G beads, DSG3-Fc, scFv-GFP binding, at 10 µM, stronger effect = lower value.
Assay [14] can be described thus: Nile Red efflux blockade in pump-expressing yeast – validation compound set, multiplex, phenotypic, pilot screen (AID 588506;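 active = efflux inhibition above 0.42, the validation set average plus 4 SD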;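 note: Nile Red retained in cells so higher fluorescence means more efflux inhibition; 0 = negative control wells and 1 = enniatin B 25 µM full block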). Conditions: S. cerevisiae pump-expressing triplex, Nile Red efflux flow cytometry; at 10 µM; stronger effect = higher value; the pumps come from Candida albicans.
Assay [15] deals with ATP-binding cassette sub-family B member 6 (Homo sapiens) (UniProt Q9NP58). Nature of the assay: blockers of ABCB6-driven porphyrin uptake – K562-ABCB6 cells, flow cytometry, validation set, pilot screen (AID 588550;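 active = inhibition above the screen-wide mean plus 3 SD, about 51%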;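 note: 0% = DMSO wells and 100% = benzethonium chloride 70 µM positive control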). Conditions: K562-ABCB6 porphyrin accumulation, 1 h, at 10 µM, stronger effect = higher value.
Chain of ATP-binding cassette sub-family B member 6 (Homo sapiens) (Q9NP58 whole entry, looked up): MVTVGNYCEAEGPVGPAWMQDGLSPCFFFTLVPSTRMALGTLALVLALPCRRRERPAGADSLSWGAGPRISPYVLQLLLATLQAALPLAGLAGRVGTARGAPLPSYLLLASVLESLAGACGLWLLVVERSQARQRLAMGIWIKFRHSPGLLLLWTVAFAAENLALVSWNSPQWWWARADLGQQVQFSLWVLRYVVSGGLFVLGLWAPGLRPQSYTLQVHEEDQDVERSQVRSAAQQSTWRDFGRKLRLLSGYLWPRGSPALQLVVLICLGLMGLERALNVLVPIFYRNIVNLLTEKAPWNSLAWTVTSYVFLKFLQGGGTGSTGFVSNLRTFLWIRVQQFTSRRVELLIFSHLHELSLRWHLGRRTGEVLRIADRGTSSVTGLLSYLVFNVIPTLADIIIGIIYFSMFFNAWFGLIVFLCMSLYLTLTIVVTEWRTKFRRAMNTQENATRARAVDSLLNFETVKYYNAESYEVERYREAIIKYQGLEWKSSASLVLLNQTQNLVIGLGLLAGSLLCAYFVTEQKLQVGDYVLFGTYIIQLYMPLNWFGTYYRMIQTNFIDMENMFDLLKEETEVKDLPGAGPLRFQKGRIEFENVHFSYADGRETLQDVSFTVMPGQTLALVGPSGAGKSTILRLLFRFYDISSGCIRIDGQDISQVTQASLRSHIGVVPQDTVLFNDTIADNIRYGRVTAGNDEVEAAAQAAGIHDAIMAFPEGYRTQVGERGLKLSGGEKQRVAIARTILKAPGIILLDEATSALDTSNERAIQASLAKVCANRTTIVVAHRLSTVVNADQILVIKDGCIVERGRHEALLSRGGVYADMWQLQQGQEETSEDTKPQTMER
Assay [16] can be described thus: AML differentiation inducers, ER-HoxA9 marrow cells – cell-based, GFP/MAC1 double positive, flow cytometry, validation set, primary screen (AID 588685;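 active = differentiation response of at least 50%, scaled between solvent and reference control, from cells with both markers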;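 note: compound exposure lasts four days before antibody staining and flow analysis; 0% = DMSO wells and 100% = 5 µM fulvestrant positive control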). Conditions: stronger effect = higher value, normalized: vehicle 0, fulvestrant 100.

Chain of AP-2 complex subunit beta (Homo sapiens) (P63010 whole entry, looked up, the tested form may be a part, one chain of several): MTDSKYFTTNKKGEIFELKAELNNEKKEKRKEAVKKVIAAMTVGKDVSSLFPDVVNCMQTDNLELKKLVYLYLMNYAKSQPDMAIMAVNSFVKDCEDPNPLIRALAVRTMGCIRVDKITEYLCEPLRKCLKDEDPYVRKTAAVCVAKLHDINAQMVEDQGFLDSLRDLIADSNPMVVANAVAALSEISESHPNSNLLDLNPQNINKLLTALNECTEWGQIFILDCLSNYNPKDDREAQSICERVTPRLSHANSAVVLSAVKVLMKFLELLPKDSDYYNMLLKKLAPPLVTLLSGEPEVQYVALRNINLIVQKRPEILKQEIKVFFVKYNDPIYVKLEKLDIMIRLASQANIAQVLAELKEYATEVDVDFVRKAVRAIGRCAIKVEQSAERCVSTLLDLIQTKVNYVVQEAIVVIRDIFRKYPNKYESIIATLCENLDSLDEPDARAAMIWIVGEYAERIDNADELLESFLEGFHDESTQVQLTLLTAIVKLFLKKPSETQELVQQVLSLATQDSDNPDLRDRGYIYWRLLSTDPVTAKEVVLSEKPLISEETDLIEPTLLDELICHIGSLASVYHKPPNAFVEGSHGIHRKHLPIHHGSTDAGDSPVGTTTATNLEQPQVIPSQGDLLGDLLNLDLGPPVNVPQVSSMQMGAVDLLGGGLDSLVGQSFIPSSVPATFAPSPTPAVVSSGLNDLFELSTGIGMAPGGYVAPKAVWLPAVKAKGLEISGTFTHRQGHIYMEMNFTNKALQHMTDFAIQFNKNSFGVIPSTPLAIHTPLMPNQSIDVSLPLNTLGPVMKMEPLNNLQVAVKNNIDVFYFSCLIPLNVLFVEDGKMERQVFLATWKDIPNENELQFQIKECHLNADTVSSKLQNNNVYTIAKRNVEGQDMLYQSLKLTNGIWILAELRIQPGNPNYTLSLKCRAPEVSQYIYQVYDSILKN
Chain of Beta-adrenergic receptor kinase 1 (Homo sapiens) (P25098 whole entry, looked up): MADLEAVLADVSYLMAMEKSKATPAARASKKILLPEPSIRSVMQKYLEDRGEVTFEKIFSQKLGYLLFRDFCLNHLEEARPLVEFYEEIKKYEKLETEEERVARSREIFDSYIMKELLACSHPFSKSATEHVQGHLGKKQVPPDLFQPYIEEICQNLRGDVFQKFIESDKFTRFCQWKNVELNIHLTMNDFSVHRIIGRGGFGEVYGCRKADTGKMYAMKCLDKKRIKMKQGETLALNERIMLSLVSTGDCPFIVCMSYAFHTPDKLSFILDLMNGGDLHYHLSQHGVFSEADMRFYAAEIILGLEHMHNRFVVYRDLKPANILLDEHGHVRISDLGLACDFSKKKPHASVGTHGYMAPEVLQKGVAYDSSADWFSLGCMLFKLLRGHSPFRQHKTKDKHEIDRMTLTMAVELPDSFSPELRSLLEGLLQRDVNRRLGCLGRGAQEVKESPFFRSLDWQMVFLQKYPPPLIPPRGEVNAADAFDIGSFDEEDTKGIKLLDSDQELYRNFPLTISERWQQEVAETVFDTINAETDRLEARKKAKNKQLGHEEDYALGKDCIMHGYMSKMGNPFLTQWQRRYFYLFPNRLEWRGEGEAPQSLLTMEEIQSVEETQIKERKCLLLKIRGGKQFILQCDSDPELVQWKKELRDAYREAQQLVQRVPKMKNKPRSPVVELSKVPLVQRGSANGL

As for `Cc1nc(C2CC(=O)OC23CCCCC3)cs1` (stereo not drawn), the percent of DMSO control GFP in assay [1] is 94.4% (inactive). Further, the GFP response vs DMSO is 106% (inactive) in assay [2] and 116% (inactive) in assay [4]. In [3], the percent response of DMSO control was 94.8% (inactive). Moreover, in [5], the GFP response, % of DMSO is 94% (inactive). The same compound returned a double positive events in assay [6] of 61.4%. Further, the vesicle binding response in [6] was 136% (inactive). Moreover, the inhibition in assay [7] was -0.43% (inactive); in [11], -1.27% (inactive); in assay [15], 7% (inactive). Besides, the superoxide response (% of plate) in assay [8] was 104% (inactive). In addition, the aptamer binding inhibition in assay [9] was 9% (inactive). Further, the response in [10] was -0.69% (inactive); in assay [12], 1.08% (inactive). In addition, in assay [13], the binding (% of control) is 98.7% (inactive). In assay [14], the efflux inhibition (fraction of control) is -0.24 (inactive). For the same compound, the differentiation response in assay [16] was -20% (inactive).
Regarding `CC(C)CCNC(=O)[C@H](CC(C)C)NC(=O)[C@H]1O[C@@H]1C(=O)O`, the percent of DMSO control GFP in assay [1] is 108% (inactive). Also, the GFP response vs DMSO in [2] is 101% (inactive); in assay [4], 93.3% (inactive). Also, the percent response of DMSO control in assay [3] was 112% (inactive). Besides, in assay [5], the GFP response, % of DMSO was 107% (inactive). Moreover, the double positive events in assay [6] stood at 52.8%. Also, the vesicle binding response in [6] is 39.4% (active). The values for the inhibition in [7], in assay [11] and in [15] were -4.6% (inactive), -12.3% (inactive) and 3% (inactive), respectively. For the same compound, the superoxide response (% of plate) in assay [8] was 96.2% (inactive). Moreover, the aptamer binding inhibition in assay [9] is 3% (inactive). Besides, the response in [10] is -6.13% (inactive); in assay [12] it was 1.19% (inactive). Also, the binding (% of control) in assay [13] was 98.4% (inactive). For the same compound, the efflux inhibition (fraction of control) in assay [14] was 0.08 (inactive). Moreover, the differentiation response in [16] is -1.71% (inactive).
`COc1ccc(C2CC(c3ccc([N+](=O)[O-])cc3)=NN2C(=O)c2ccccc2)cc1OC` (stereo not drawn): in assay [1], the percent of DMSO control GFP is 97.1% (inactive). The GFP response vs DMSO is 101% (inactive) in assay [2] and 108% (inactive) in assay [4]. In [3], the percent response of DMSO control was 97% (inactive). Besides, the GFP response, % of DMSO in assay [5] is 116% (inactive). In addition, the double positive events in assay [6] is 64.6%. Also, the vesicle binding response in assay [6] is 211% (inactive). The inhibition was 13.4% (inactive) in assay [7], 65.2% (active) in [11] and 0% (inactive) in assay [15]. Besides, the superoxide response (% of plate) in [8] is 79.1% (inactive). Also, in assay [9], the aptamer binding inhibition was 4% (inactive). Further, the response in [10] was 6.46% (inactive); in assay [12], -0.24% (inactive). Besides, the binding (% of control) in assay [13] is 92.9% (inactive). Besides, the efflux inhibition (fraction of control) in assay [14] was 0.59 (active). The differentiation response in assay [16] is -12.9% (inactive).
As to `CCOC(=O)C1=C(C)NC(C)=C(C(=O)OC)C1c1cccc([N+](=O)[O-])c1` (stereo not drawn), in assay [1], the percent of DMSO control GFP was 91.3% (inactive). Also, the GFP response vs DMSO in assay [2] is 124% (inactive); in assay [4] it was 85.3% (inactive). The percent response of DMSO control in assay [3] was 95.2% (inactive). Moreover, the GFP response, % of DMSO in [5] is 91.5% (inactive). Moreover, the double positive events in [6] was found to be 63.3%. In addition, the vesicle binding response in assay [6] is 200% (inactive). The results for the inhibition in assay [7], in [11] and in assay [15] were 8.4% (inactive), 41.2% (inactive) and 18% (inactive), respectively. For the same compound, the superoxide response (% of plate) in assay [8] was 104% (inactive). Further, the aptamer binding inhibition in assay [9] was 2% (inactive). In addition, the response in assay [10] is -11.6% (inactive); in [12], -3.09% (inactive). Also, in [13], the binding (% of control) is 95.6% (inactive). For the same compound, the efflux inhibition (fraction of control) in assay [14] is 0.12 (inactive). In addition, the differentiation response in assay [16] was -1.64% (inactive).

By inhibition is commonly meant the relative decrease from the control value, in per cent.
